Where “and” joins values, the source holds several entries; their conditions need not be identical. Equal values may be shown once. Out of some 320,000 compounds screened, about 740 (0.23%) were called active. A call without a number means that no potency is given here. Roughly 2% stayed inconclusive and do not appear here. Calls follow the shape of the dose curve; as a rule, active = well fitted activation curve with a large enough effect; inconclusive = small, poorly fitted or top-dose-only effect; inactive = no such curve, though single readings can be large or run the other way. Many of the other results were omitted from the sample, so actives are more common in it than they were. More than one record can exist for a structure, and the calls need not agree.
Potency is read from the fitted curve at half-maximal effect.

This assay in a line: qHTS Assay for Small Molecule Inhibitors of Mitochondrial Division or Activators of Mitochondrial Fusion. Also: nearly all actives have a fitted effect of over 45% in size. Particulars: S. cerevisiae fusion-defective mutant growth rescue, CellTiterGlo 48 h; series mostly up to 46.1 µM. Put shortly: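 Temperature-sensitive fusion-defective S. cerevisiae (e.g. fzo1-1, mgm1-5) were grown with compound in YPEG medium (3% ethanol, 3% glycerol) for 48 hours at 37C. Growth rescue was measured as viability by CellTiterGlo luminescence after 10 minutes at ambient.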
For the compound `O=C(Nc1ccccc1-c1ccccc1)c1ccccc1[N+](=O)[O-]`, the Potency entry was “inactive”.

With `O=C(NCCc1ccc(Cl)cc1)c1cccc(N2CCCC2=O)c1`, the Potency result was “inactive”.

As to `Cn1ncc2c(Nc3cccc4ccccc34)ncnc21`, the Potency result is “inactive”.

Consider `COc1cc2c(cc1OC)/C(=C/C(=O)c1ccc(NC(C)=O)cc1)NCC2`, for which the Potency result was “inactive”.

Take `CCN(C(=O)CN1CCN(Cc2ccccc2)CC1)c1c(N)n(Cc2ccccc2)c(=O)[nH]c1=O`: the Potency entry was “inactive”.

Turning to `Cc1c(C(=O)N2CCCc3ccccc32)sc2nc(-c3ccccc3)cn12`, the Potency result was “inactive”.

Turning to `O=C(CN1C(=O)/C(=C\c2ccccc2F)SC1=S)Nc1nc2ccccc2s1`, the Potency is 12.6 µM (active).

As for `C=CCNC(=O)CCCC(=O)NCC=C`, the Potency entry is “inactive”.

For `O=C(Nc1cccc(-c2nc3ccccc3o2)c1)c1cccc(Br)c1`, the Potency result was “inactive”.

Consider `Cc1ccc(-n2c(SCC(=O)Nc3ncc(Cl)cc3Cl)nc3ccccc32)cc1`, for which the Potency was 15.8 µM (active).

On to `O=C(CCNC(=O)c1ccccc1)Nc1nc2ccccc2s1`, for which the Potency entry was “inactive”.

As to `Cn1cc(CCC(=O)NCc2ccc3c(c2)OCO3)c2ccccc21`, the Potency result was “inactive”.

In the case of `Cc1ccc(C(=O)NC(=S)Nc2ccc3[nH]c(=O)[nH]c3c2)cc1C`, the Potency result was “inactive”.

Regarding `COc1ccccc1CN1CCCC(N2CCN(c3ccc(F)cc3)CC2)C1` (centres undefined), the Potency result is “inactive”.

For `O=C(C1CCCN(S(=O)(=O)c2ccccc2)C1)N1CCN(c2ccc(F)cc2)CC1` (centres undefined), the Potency was 3.98 µM (active).

Consider `CCc1ccc[n+](-c2nc([O-])sc2C=O)c1`, for which the Potency entry was “inactive”.

As for `c1n[nH]c(NCc2ccc3c(c2)OCO3)n1`, the Potency entry was “inactive”.

For the compound `O=C(c1ccc(S(=O)(=O)c2ccccc2)cc1)N1CCCCCC1`, the Potency result is “inactive”.

Take `Cc1ccc(O)c(CNc2nc3ccccc3n2C)c1`: the Potency entry is “inactive”.

Take `CN(C)c1nc(N)nc(CSc2nnnn2-c2cccc3ccccc23)n1`: the Potency result was “inactive”.

As to `Cc1ccc2nnn(Cc3cccc(C(C)(C)C)c3O)c2c1`, the Potency was 12.6 µM (active).

In the case of `CC(=O)Nc1cccc(Nc2nc(-c3cccs3)nc3ccccc23)c1`, the Potency entry was “inactive”.

As for `CCc1nccn1CCC(=O)N1CCCC(N2CCN(c3ccccc3F)CC2)C1` (centres undefined), the Potency result was “inactive”.

As to `Cc1ccc(N2CCN(C3=NC(=O)/C(=C\c4cccs4)S3)CC2)cc1`, the Potency is 22.4 µM (active).

Regarding `O=C(O)CCN(Cc1ccccc1)S(=O)(=O)c1c(Cl)cccc1Cl`, the Potency result was “inactive”.

On to `O=C(COC(=O)c1ccccc1)c1ccc2c(c1)OCCO2`, for which the Potency result was “inactive”.

Regarding `O=C(CCCCCN1C(=O)c2cccc3cccc(c23)C1=O)NCc1ccco1`, the Potency entry was “inactive”.

As for `CCOC(=O)C1=C(N)N(c2ccc(C)cc2)C2=C(C(=O)CCC2)C1c1cccs1` (centres undefined), the Potency was 20 µM (active).

With `O=C1c2cccc3cccc(c23)C(=O)N1CCCCCc1n[nH]c(=S)o1`, the Potency result was “inactive”.

For the compound `CCOC(=O)[C@@H]1[C@H]2COc3ccc(Br)cc3[C@H]2N2C(=O)N(c3ccc(Cl)cc3)C(=O)[C@@]12C`, the Potency result is “inactive”.

As to `CC1(C)Cc2ccccc2/C(=C/C(=O)c2ccccc2)N1`, the Potency entry is “inactive”.

For `Cc1ccc(NC(=O)CSc2sc3c(O)cc(=O)[nH]c3c2C#N)cc1C`, the Potency result was “inactive”.

Consider `Cc1ccc2c(N)c(C(=O)c3ccccc3)sc2n1`, for which the Potency result is “inactive”.

Take `O=C(C(NS(=O)(=O)c1cccc2nsnc12)c1ccccc1)N1CCN(c2ccccn2)CC1` (centres undefined): the Potency result is “inactive”.

Regarding `Oc1cc2c(cc1O)CN(C(=S)NCCc1ccc(Cl)cc1)CCC2`, the Potency entry was “inactive and 18.4 µM (active)”.

For `O=C(CNC(=O)c1ccc(F)cc1)c1ccccc1`, the Potency entry was “inactive”.

As for `NS(=O)(=O)c1cccc(NC(=O)CSc2nc3ccccc3n2-c2ccccc2)c1`, the Potency entry was “inactive”.

Take `CN(c1ccccc1)S(=O)(=O)c1cc(C(=O)Nc2nc3ccccc3[nH]2)ccc1Cl`: the Potency was 12.6 µM (active).

For `O=S(=O)(NC1CCN(S(=O)(=O)c2ccc3c(c2)OCCO3)CC1)c1c(F)cccc1F`, the Potency entry is “inactive”.

Consider `O=C(Cc1ccccc1)Nc1c(C(=O)N2CCCCCC2)cnn1-c1ccccc1`, for which the Potency result was “inactive”.

For the compound `CCCC(C)C(=O)OCC(=O)Nc1c(Br)cc(C)cc1Br` (centres undefined), the Potency entry was “inactive”.

In the case of `COc1ccc(OC)c(C(=O)NC(CC(N)=O)c2ccc(N3CCC(N4CCCCC4)CC3)c([N+](=O)[O-])c2)c1` (centres undefined), the Potency result is “inactive”.

As for `CCC(=O)Nc1ccc(-c2ccc(N3CCCCC3)nn2)cc1`, the Potency was 17.8 µM (active).

For `C[C@H](NC(=O)c1ccccc1)C(=O)OCC(=O)c1c[nH]c2ccccc12`, the Potency result is “inactive”.

Consider `Cc1ccc(C2C=C(c3ccc(Cl)cc3)Nc3nc(NC(=O)CCC(=O)O)nn32)cc1` (centres undefined), for which the Potency result is “inactive”.

Take `CCOC(=O)/C=C/C(=O)OCC(=O)NC(c1ccccc1)c1ccccc1`: the Potency result was “inactive”.

In the case of `CCCC(O)(CCC)C(=O)NN(C(=O)CCl)c1cccc(C)c1`, the Potency result was “inactive”.

`CSCC(NS(=O)(=O)c1ccc(C)cc1)C(=O)O` (centres undefined): the Potency result was “inactive”.

Turning to `Clc1ccc(C2[C@H]3CN(CC4CCCCC4)[C@H](c4ccccc4)C34CC2(c2cccnc2)C4)cn1` (some centres undefined), the Potency entry was “inactive”.

Take `Fc1ccc(Cn2nnnc2C(c2cccs2)N2CCCCCC2)cc1` (centres undefined): the Potency entry was “inactive”.

For the compound `CSCCC(NC(=O)c1ccco1)C(=O)Nc1cc(C)ccn1` (centres undefined), the Potency result is “inactive”.

In the case of `CC(/C=C/C1(O)C(C)CC(=O)CC1(C)C)OC1OC(CO)C(O)C(O)C1O` (centres undefined), the Potency result is “inactive”.

With `O=C(O)C(NS(=O)(=O)c1cccc2nsnc12)c1ccccc1` (centres undefined), the Potency entry is “inactive”.

On to `O=C(CN1CCSCC1)N/N=C/c1ccc(F)cc1`, for which the Potency entry was “inactive”.

`CCOC(=O)C(=CNNc1ccsc1C(=O)OC)C(=O)OCC`: the Potency result is “inactive”.

Take `CC(=O)Nc1ccc(C(=O)Nc2cccc(S(=O)(=O)NC3=NCCC3)c2)cc1`: the Potency result is “inactive”.

Consider `CCCCN(C)CCCNC(=O)c1cc(-c2cccs2)nc2ccccc12`, for which the Potency result was “inactive”.

Regarding `CC(=O)c1cccc(NC(=O)C2CCCN2S(=O)(=O)c2cccc3nsnc23)c1` (centres undefined), the Potency entry is “inactive”.

As to `Nc1c(C(=O)OCC(=O)Nc2ccc(OC(F)F)cc2)[nH]c(=O)[nH]c1=O`, the Potency result was “inactive”.

Regarding `CCc1c(C)[nH]c(=S)c(C#N)c1C`, the Potency result was “inactive”.

Consider `Cc1ccc(O)c(CNc2nc3ccccc3[nH]2)c1`, for which the Potency result is “inactive”.

For `COc1ccc(C(=O)N2CC3(C)CC2CC(C)(C)C3)cc1OC` (centres undefined), the Potency result is “inactive”.

On to `COc1ccc(OCCNS(=O)(=O)Cc2ccccc2)cc1`, for which the Potency result was “inactive”.

On to `COc1ccc(Nc2ncnc3ccc(Br)cc23)c(OC)c1`, for which the Potency entry was “inactive”.

`Cc1cc(C)c(/C=C2\C(=O)Nc3ccccc32)[nH]1`: the Potency result is “inactive and 16.4 µM (active)”.

Turning to `CN(c1ccccn1)c1ncnc2[nH]ncc12`, the Potency entry is “inactive”.

In the case of `COC(=O)COc1ccc(C2NC(=O)NC(C)=C2C(=O)NCc2ccccc2)cc1OC` (centres undefined), the Potency result was “inactive”.

`CCN(CC)c1ccc(NC(=O)CN2CCN(CC(=O)Nc3ccc(Cl)cc3)CC2)cc1`: the Potency result was “inactive”.

Consider `CCOc1ccccc1NC(=O)CCn1cnnn1`, for which the Potency result is “inactive”.

Turning to `O=C(/C=C/c1ccccc1)Oc1coc(CSc2ncccn2)cc1=O`, the Potency result was “inactive”.

In the case of `O=C(c1ccc(C(F)(F)F)cc1)C1CCCN(C(=O)c2csnn2)C1` (centres undefined), the Potency entry was “inactive”.

As to `O=C(CNc1cccc(S(=O)(=O)N2CCCCC2)c1)Nc1ccccc1F`, the Potency entry is “inactive”.

`COc1ccc(CCNC(=S)N2CCN(S(=O)(=O)c3ccc(Cl)cc3)CC2)cc1`: the Potency result is “inactive”.

`O=C(C(NS(=O)(=O)c1cccc2nsnc12)c1ccccc1)N1CCN(c2ccccc2)CC1` (centres undefined): the Potency was 17.8 µM (active).

On to `CN(C)/C=C1/Nc2ccccc2C1=O`, for which the Potency entry is “inactive”.

With `O=C1Nc2ccccc2/C1=C/c1ccnc2ccccc12`, the Potency result is “inactive”.

For `CC(C)C(=O)Nc1ccc2c3c(cccc13)CC2`, the Potency entry is “inactive”.

Turning to `Oc1ccc(Cn2cc[nH]c2=S)cc1`, the Potency entry is “inactive”.

For `CC(=O)NC(c1cccs1)c1cc(Br)c2cccnc2c1O` (centres undefined), the Potency entry is “inactive”.

Turning to `CCc1nc2sc(C(=O)O)c(N)c2c2c1CCCC2`, the Potency result was “inactive”.

`Cc1ccc(C(CNC(=O)Nc2cccc(C)c2)N2CCN(C)CC2)cc1` (centres undefined): the Potency entry is “inactive”.

For the compound `O=C(COC(=O)c1ccccc1NC(=O)c1ccco1)Nc1ccc2c(c1)OC(F)(F)O2`, the Potency entry was “inactive”.

On to `Cc1nnnn1/C(=C\c1ccccc1)C(=O)OCC(=O)N1CC2(C)CC1CC(C)(C)C2` (centres undefined), for which the Potency entry was “inactive”.

Consider `O=C1C=C(c2cccc(Cl)c2O)C[C@@H](c2ccc(F)cc2)C1`, for which the Potency is 11.2 µM (active).

For `Cn1c(=O)c2c(n3c4ccccc4nc13)NC(=O)CC2c1cccc(Cl)c1` (centres undefined), the Potency result is “inactive”.

Take `CN(C)CCN=c1cc(-c2ccccc2)oc2ccc(Cl)cc12`: the Potency result was “inactive”.

`CN(C)c1ccc(C(CNC(=O)c2ccc(F)cc2)c2c[nH]c3ccccc23)cc1` (centres undefined): the Potency is 15.8 µM (active).

In the case of `Cc1cccc2cc3c(N)c(C(=O)N4CCCc5ccccc54)sc3nc12`, the Potency was 17.8 µM (active).

Regarding `CCC1=Nc2cc(C(=O)NCCCOC(C)C)ccc2Sc2ccc(C)cc21`, the Potency entry was “inactive”.

Take `CCOc1ccc(-n2nc3ccc(NC(=O)c4ccc(OC)c(Cl)c4)cc3n2)cc1`: the Potency result was “inactive”.

`CCC(C)(C)n1nnnc1C(c1ccc(OC)c(OC)c1)N1CCN(C(=O)c2ccco2)CC1` (centres undefined): the Potency result is “inactive”.

For the compound `CCOC(=O)c1ccc(-c2ccc(/C=C(\C#N)C(=O)Nc3ccc(C)cc3)o2)cc1`, the Potency entry was “inactive”.

In the case of `CCC(C)(C)n1nnnc1C(c1cccs1)N1CCN(c2nc3ccccc3s2)CC1` (centres undefined), the Potency is 10 µM (active).

Consider `CC1CCCCC1NC(=O)CO/N=C/c1ccc(OC(F)F)cc1` (centres undefined), for which the Potency result is “inactive”.

As to `COc1ccc(Nc2nc(-c3cccnc3)nc3ccccc23)cn1`, the Potency result is “inactive”.

Take `Nc1ccc(Nc2cc(O)c3ncccc3c2)cc1`: the Potency entry was “inactive”.

Regarding `N#Cc1nc(Cc2cccc3ccccc23)oc1NCc1ccc2c(c1)OCO2`, the Potency was 11.2 µM (active).

With `COc1ccc(Cl)cc1NS(=O)(=O)c1cccc(C(=O)NC2CCC(O)CC2)c1` (centres undefined), the Potency result is “inactive”.

For `O=S(=O)(c1cccc(C(F)(F)F)c1)N1CCN(c2cnccn2)CC1`, the Potency entry was “inactive”.

Regarding `Cc1c(S(=O)(=O)N2CC(C)CC(C)C2)c(=O)n(C)c(=O)n1C` (centres undefined), the Potency entry is “inactive”.

In the case of `COc1ccc(/C=C/c2c(-c3cccc(C)c3)oc3ccc(-c4ccc5c(c4)OCO5)cc23)cc1`, the Potency entry is “inactive”.

With `OCCn1c(-c2ccccc2)csc1=Nc1ccccc1`, the Potency is 11.2 µM (active).

For `CC(C)(C)Cc1nnc(NC(=O)c2cc(-c3ccccc3)nc3ccccc23)s1`, the Potency result was “inactive”.

`CCOC(=O)N1CCN(C(=O)COC(=O)c2cccc(S(C)(=O)=O)c2)CC1`: the Potency result was “inactive”.

The record behind these values is PubChem BioAssay AID485298 (National Center for Advancing Translational Sciences (NCATS), 2010).
